Assay results published in PubChem BioAssay (NCATS).
Records with an inconclusive call do not appear. Where a structure was tested more than once in an assay, its records may differ in their call. Active and inactive are the calls of the source. Unless noted, calls follow the shape of the dose curve; as a rule, active = well fitted curve in the direction sought with a large enough effect; inconclusive = small, poorly fitted or top-dose-only effect, or another doubt; inactive = no such curve, though single readings can be large; an effect the other way counts as inactive or inconclusive.

Columns and labels:
[1] = target: ATP-dependent 6-phosphofructokinase (Trypanosoma brucei brucei) (UniProt O15648); assay: qHTS Assay to Find Inhibitors of T. brucei phosphofructokinase: hit validation (AID 492961);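 also: luminescence reports ADP formed as PFK phosphorylates fructose-6-phosphate with ATP; series mostly up to about 51 µM; % is scaled to controls: 0 for no effect and ±100 for the full control effect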
ATP-dependent 6-phosphofructokinase (Trypanosoma brucei brucei), sequence (O15648 whole entry, looked up): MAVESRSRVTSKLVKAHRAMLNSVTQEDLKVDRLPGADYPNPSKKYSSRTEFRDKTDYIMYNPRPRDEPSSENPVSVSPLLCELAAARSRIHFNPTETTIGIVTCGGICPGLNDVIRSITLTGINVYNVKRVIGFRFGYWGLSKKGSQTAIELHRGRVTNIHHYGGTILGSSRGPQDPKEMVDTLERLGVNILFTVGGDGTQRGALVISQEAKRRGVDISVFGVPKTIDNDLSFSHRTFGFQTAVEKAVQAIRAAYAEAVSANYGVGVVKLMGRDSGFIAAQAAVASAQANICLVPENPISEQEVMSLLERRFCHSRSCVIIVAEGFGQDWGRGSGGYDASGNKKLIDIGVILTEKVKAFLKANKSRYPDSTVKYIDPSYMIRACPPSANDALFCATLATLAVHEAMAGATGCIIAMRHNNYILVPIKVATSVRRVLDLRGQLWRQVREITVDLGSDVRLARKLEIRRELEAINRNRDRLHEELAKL
Method in brief: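 Percent activity derived from corrected luminescence, normalized between 0x and 1x enzyme controls, then fitted to concentration-response curves. Conditions: 1.25 nM PFK, 0.1 mM ATP, 0.5 mM F6P, 45 min RT.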

[2] = target: Tumor susceptibility gene 101 protein (Homo sapiens) (UniProt Q99816); assay: qHTS Validation Assay for Iinhibitors of HIV-1 Budding by Blocking the Interaction of PTAP/TSG101 (AID 485342; calls by dose curve; also: 0% is about no effect)
Tumor susceptibility gene 101 protein (Homo sapiens), sequence (Q99816 whole entry, looked up, the tested form may be a part): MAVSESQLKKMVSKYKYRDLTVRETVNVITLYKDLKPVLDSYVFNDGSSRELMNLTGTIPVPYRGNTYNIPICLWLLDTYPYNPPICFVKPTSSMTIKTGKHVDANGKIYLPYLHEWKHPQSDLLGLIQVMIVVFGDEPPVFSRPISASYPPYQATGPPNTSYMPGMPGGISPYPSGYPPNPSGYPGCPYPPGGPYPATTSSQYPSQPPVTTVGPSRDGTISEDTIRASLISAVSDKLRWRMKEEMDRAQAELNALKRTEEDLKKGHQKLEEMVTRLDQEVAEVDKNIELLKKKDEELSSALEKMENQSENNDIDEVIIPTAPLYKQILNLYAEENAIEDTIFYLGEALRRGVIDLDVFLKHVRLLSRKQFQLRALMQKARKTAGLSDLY
Method in brief: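 Tsg101 binding domain (10 uM final) in pH 7.5 HEPES/NaCl/Tween 20/EDTA/TCEP buffer was mixed with pin-transferred compounds, then FITC-labeled PTAP peptide (50 nM final) was added; after 20 min at r.t., fluorescence polarization was read.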

[3] = qHTS Validation Assay to Find Inhibitors of Chronic Active B-Cell Receptor Signaling (AID 485345; active = well fitted curve in the direction sought with a large enough effect in the main read-out, with a control signal flat, not every such curve was filed as active;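 also: 0% = untreated basal cells and 100% = 10 µM MG-132 proteasome inhibitor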)
Method in brief: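 TMD8 ABC-DLBCL cells with dox-inducible green luciferase–IκBα fusion and red native luciferase; compounds 46 uM–3 nM, 4 h at 37C with doxycycline in 0.5% FBS IMDM. Green/red ratio normalized to basal and 10 uM MG-132.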

[4] = target: ATP-dependent 6-phosphofructokinase (Trypanosoma brucei brucei) (UniProt O15648); assay: qHTS Validation Assay to Find Inhibitors of T. brucei phosphofructokinase (AID 485368)
Method in brief: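 Compounds (up to 57 uM, titration series) were pinned into substrate buffer, then 1.25 nM PFK added; after 45 min at room temperature, ADP product was quantified by ADP-Glo luminescence and concentration-response curves fitted.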

[5] = Quantitative high throughput screen for delayed death inhibitors of the malarial parasite plastid, 48 hour incubation (AID 488752); also: nearly all actives have a fitted effect of over 65% in size; also: potency is read from the fitted curve at half-maximal effect
Method in brief: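 Readout is firefly luciferase luminescence from a reporter integrated into the parasite genome, with lower signal taken as inhibited growth. Infected red cells (0.1% parasitemia, 2% hematocrit final) are cultured with compound for one 48 h cycle at 37 C.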

[6] = target: Thioredoxin reductase 1, cytoplasmic (Rattus norvegicus) (UniProt O89049); assay: qHTS Assay for Substrates of Mammalian Selenoprotein Thioredoxin Reductase 1 (TrxR1) (AID 488772);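 also: NADPH fluorescence in the first read after selenite addition and not the 8 min delta; series mostly up to about 57 µM; 0% is about no effect; a drop in NADPH fluorescence below the no-compound background marks a TrxR1 substrate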
Thioredoxin reductase 1, cytoplasmic (Rattus norvegicus), sequence (O89049 whole entry, looked up): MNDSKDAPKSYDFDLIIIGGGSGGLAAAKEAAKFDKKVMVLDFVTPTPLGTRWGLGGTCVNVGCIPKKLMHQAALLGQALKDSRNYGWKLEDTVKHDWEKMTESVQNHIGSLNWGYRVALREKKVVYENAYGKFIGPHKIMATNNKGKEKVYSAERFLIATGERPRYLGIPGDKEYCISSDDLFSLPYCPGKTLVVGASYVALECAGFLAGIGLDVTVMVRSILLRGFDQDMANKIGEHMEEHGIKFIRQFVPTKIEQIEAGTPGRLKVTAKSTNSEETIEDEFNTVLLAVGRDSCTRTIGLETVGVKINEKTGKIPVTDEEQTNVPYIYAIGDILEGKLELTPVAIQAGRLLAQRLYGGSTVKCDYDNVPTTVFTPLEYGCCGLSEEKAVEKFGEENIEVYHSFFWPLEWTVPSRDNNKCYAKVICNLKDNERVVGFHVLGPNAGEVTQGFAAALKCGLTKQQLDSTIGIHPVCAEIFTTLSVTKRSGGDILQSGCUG
Method in brief: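 Quantitative HTS in Tris-HCl buffer at pH 7.5 with EDTA and Tween-20, using rat TrxR1, 400 uM NADPH and 400 uM selenite (final). A fall in initial NADPH fluorescence relative to background marked substrate behaviour.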

[7] = target: Thioredoxin reductase 1, cytoplasmic (Rattus norvegicus) (UniProt O89049); assay: qHTS Assay for Inhibitors of Mammalian Selenoprotein Thioredoxin Reductase 1 (TrxR1) (AID 488773);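 also: drop in NADPH fluorescence over an 8 min run after selenite addition; series mostly up to about 57 µM; % is scaled to controls: 0 for no effect and ±100 for the full control effect; nearly all actives have a fitted effect of over 40% in size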
Method in brief: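 Steps: enzyme (90 nM) plus NADPH (400 uM final), 5 min at ~22 deg C; compound added, 15 min; selenite (400 uM final) added; fluorescence followed for 8 min. Concentration-response curves derived from the normalized delta values.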

[8] = target: M-phase phosphoprotein 8 (Homo sapiens) (UniProt Q99549); assay: qHTS Validation Assay for Inhibitors for MPP8 Chromodomain Interactions with Methylated Histone Tails (AID 488949); also: nearly all actives have a fitted effect of over 55% in size; also: potency is read from the fitted curve at half-maximal effect
Method in brief: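 MPP8 (50 nM) was preincubated with biotinylated H3(1-18)K9me3 peptide (50 nM) in PBS pH 7.4, 0.01% Tween-20 for 30 min at room temperature, then with compounds for 30 min; binding was detected by AlphaScreen.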

[9] = target: Chromobox protein homolog 1 (Homo sapiens) (UniProt P83916); assay: qHTS Validation Assay for Inhibitors of HP1-beta Chromodomain Interactions with Methylated Histone Tails (AID 488953); also: nearly all actives have a fitted effect of over 50% in size; also: potency is read from the fitted curve at half-maximal effect
Method in brief: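 50 nM HP1-beta + 50 nM biotin-H3(1-18)K9me3, PBS pH 7.4, 0.01% Tween-20, 30 min RT; compound added, 30 min RT; AlphaScreen beads 10 ug/mL final, 30 min dark; luminescence read.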

[10] = target: Methanococcus maripaludis chaperonin (MmCpn) (UniProt Q6LX38); assay: High-Throughput Screening for Modulators of Cytosolic Chaperonin Activity: MmCpn Primary Screen (AID 488978);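 also: 50 nM MmCpn enzyme hydrolysing 30 µM ATP at 37 °C; 0% is about no effect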
Method in brief: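 MmCpn (50 nM final) was preincubated with compound 5 min at RT, then 30 uM ATP (final) was added and the reaction ran 10 min at 37C. ADP produced was detected by Transcreener HTRF (ex 320 nm; em 590/665 nm).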

[11] = target: Transient receptor potential cation channel subfamily V member 1 (Homo sapiens) (UniProt Q8NER1); assay: HTS Assay for Compounds that Act as Enhancers of the Vanilloid Receptor 1 (AID 488979); also: 0% is about no effect
Transient receptor potential cation channel subfamily V member 1 (Homo sapiens), sequence (Q8NER1 whole entry, looked up): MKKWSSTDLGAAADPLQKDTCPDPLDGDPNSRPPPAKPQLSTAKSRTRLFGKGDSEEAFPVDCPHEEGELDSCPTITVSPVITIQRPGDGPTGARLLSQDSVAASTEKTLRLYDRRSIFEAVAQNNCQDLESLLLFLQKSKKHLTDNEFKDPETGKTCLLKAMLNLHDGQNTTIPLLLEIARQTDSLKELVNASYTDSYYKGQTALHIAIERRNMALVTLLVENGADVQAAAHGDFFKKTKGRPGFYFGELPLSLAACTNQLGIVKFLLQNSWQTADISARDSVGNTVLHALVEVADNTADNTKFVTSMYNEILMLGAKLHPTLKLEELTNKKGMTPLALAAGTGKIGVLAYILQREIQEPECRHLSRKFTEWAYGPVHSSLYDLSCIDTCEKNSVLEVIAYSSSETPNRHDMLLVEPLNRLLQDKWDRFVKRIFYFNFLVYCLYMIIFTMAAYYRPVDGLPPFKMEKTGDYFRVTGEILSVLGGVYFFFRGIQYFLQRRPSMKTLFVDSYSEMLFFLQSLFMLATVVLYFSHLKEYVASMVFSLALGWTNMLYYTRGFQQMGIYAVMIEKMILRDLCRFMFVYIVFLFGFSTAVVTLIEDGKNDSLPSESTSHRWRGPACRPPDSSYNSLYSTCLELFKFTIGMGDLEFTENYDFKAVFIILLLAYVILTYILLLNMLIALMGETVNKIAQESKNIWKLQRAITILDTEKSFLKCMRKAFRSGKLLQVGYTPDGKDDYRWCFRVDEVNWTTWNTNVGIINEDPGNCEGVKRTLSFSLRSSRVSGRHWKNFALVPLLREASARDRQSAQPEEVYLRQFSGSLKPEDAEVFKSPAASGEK
Method in brief: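 TRPV1-expressing cells loaded with Fluo-8 calcium dye; compounds added and calcium influx read kinetically for 3 min (agonist phase), then capsaicin at EC20 added and read 2 min more for enhancement. Fluorescence ex 480/em 520 nm.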

[12] = target: Thyrotropin receptor (Homo sapiens) (UniProt P16473); assay: qHTS Assay for Antagonists of the Thyroid Stimulating Hormone Receptor (AID 488980); also: series mostly up to about 58 µM; 0% is about no effect
Method in brief: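 HEK293 cells transfected with human TSHR, suspended in HEPES-buffered HBSS with 70 uM RO 20-1724, were treated with compounds plus TSH at EC80 (4 nM final). cAMP was measured by competitive HTRF (cryptate anti-cAMP antibody, cAMP-d2 acceptor).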

[13] = target: D(1A) dopamine receptor (Homo sapiens) (UniProt P21728); assay: HTS Assay for Allosteric Agonists of the Human D1 Dopamine Receptor: Primary Screen for Agonists (AID 488981); also: 0% is about no effect
D(1A) dopamine receptor (Homo sapiens), sequence (P21728 whole entry, looked up): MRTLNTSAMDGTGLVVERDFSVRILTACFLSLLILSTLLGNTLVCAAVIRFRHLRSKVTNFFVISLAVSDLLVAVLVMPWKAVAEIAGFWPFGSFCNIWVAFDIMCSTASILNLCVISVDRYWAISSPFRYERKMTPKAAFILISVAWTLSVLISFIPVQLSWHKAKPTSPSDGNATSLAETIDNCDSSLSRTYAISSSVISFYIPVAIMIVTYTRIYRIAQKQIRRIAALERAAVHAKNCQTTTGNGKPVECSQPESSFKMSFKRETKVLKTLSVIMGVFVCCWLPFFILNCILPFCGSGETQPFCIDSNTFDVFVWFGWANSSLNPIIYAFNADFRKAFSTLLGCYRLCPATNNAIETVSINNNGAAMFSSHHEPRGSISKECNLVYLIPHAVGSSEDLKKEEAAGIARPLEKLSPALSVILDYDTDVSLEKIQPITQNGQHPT
Method in brief: (§1)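 Tetracycline-induced HEK293 T-REx cells force-coupled to calcium signalling were incubated overnight at 30 C and dye-loaded at room temperature. Calcium flux over 180 s after compound addition flagged agonists; a further 180 s read after EC20 dopamine flagged potentiators.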

[14] = target: D(1A) dopamine receptor (Homo sapiens) (UniProt P21728); assay: HTS Assay for Allosteric Agonists of the Human D1 Dopamine Receptor: Primary Screen for Potentiators (AID 488982); also: 0% is about no effect
Method in brief: as §1

[15] = target: D(1A) dopamine receptor (Homo sapiens) (UniProt P21728); assay: HTS Assay for Allosteric Agonists of the Human D1 Dopamine Receptor: Primary Screen for Antagonists (AID 488983);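 also: calcium flux response to an EC80 dopamine challenge measured with no-wash dye; nearly all actives have a fitted effect of over 65% in size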; also: potency is read from the fitted curve at half-maximal effect
Method in brief: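 Cells are induced with tetracycline and incubated overnight at 30 C, then loaded with calcium dye for 30 to 90 minutes at room temperature. Compound addition is followed by a 180 s read, then an EC80 dopamine addition and another 180 s read.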

[16] = Validation screen for small molecules that induce genotoxicity in human embryonic kidney (HEK293T) cells expressing luciferase-tagged ELG1 (AID 493106); also: 0% is about no effect
Method in brief: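 Luminescence from an ELG1-luciferase fusion serves as the read-out, rising when genetic stress elevates ELG1 protein. HEK293T reporter cells (2,000 per well) received 23 nL compound, incubated 16 hr at 37 °C, then ONE-Glo for 30 min at room temperature.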

[17] = target: ATPase family AAA domain-containing protein 5 (Homo sapiens) (UniProt Q96QE3); assay: Validation screen for small molecules that inhibit ELG1-dependent DNA repair in human embryonic kidney (HEK293T) cells expressing luciferase-tagged ELG1 (AID 493107); also: nearly all actives have a fitted effect of over 70% in size; also: potency is read from the fitted curve at half-maximal effect
ATPase family AAA domain-containing protein 5 (Homo sapiens), sequence (Q96QE3 whole entry, looked up, the tested form may be a part): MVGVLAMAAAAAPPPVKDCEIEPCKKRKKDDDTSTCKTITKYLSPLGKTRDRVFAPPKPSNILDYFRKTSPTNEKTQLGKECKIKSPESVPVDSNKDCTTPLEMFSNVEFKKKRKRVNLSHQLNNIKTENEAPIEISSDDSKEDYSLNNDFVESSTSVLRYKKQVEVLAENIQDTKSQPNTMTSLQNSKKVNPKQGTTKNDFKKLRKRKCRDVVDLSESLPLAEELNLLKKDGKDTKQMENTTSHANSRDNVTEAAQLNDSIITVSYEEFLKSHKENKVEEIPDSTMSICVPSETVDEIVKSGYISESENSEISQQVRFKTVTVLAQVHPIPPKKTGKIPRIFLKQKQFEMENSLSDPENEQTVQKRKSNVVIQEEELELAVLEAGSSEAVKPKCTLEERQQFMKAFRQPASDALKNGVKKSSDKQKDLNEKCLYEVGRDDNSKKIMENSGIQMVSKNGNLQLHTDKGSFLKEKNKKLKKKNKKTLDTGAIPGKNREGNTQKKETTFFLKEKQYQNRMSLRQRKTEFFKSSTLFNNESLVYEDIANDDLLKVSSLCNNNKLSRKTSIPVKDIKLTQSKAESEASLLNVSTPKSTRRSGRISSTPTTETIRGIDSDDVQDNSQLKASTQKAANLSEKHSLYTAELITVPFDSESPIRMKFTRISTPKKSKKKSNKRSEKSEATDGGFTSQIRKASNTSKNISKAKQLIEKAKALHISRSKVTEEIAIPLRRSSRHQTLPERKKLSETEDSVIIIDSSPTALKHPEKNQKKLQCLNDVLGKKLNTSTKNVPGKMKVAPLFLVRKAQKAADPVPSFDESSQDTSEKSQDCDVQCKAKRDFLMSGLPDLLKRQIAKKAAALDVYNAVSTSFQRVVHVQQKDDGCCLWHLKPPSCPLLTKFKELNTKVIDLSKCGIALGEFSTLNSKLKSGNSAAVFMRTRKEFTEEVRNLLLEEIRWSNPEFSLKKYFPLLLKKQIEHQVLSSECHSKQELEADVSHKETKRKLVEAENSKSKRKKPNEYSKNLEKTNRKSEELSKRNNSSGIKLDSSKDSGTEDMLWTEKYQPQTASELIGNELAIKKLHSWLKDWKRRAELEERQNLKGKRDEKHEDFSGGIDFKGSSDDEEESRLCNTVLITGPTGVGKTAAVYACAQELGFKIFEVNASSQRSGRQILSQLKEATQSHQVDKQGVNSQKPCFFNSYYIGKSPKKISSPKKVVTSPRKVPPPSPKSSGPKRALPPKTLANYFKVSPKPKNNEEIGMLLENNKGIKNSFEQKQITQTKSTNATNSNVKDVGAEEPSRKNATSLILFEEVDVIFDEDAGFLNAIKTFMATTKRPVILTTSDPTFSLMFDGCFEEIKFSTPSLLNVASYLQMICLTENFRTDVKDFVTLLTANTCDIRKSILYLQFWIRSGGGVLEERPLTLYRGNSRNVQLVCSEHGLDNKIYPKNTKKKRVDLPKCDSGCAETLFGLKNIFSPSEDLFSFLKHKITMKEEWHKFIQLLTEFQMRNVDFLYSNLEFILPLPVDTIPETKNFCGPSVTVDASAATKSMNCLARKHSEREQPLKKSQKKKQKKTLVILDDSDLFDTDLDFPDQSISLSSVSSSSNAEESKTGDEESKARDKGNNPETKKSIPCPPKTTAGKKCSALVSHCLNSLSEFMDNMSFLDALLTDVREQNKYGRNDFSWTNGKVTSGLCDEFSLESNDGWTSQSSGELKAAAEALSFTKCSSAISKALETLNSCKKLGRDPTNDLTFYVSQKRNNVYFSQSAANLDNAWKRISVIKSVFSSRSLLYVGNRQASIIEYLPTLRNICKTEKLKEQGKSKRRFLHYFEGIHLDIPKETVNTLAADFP
Method in brief: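 Luminescence from ONE-Glo, developed 30 min at room temperature, served as read-out of ELG1-luciferase levels. Beforehand, reporter HEK293T cells received 5-fluorouridine plus test compound for 16 hr at 37 °C.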

[18] = target: Thyrotropin-releasing hormone receptor (Homo sapiens) (UniProt P34981); assay: qHTS for Small Molecule Agonists and Allosteric Enhancers of Human TRH Receptor: Validation Screen for Agonists (AID 493127;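 active = calcium activation more than 3 SD above the typical response in the agonist read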;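 also: intracellular calcium rise by fluo-8 fluorescence before TRH EC20 addition; 0% is about no effect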); settings: TRH receptor agonist cell assay; at 2 µM; stronger effect = higher value
Thyrotropin-releasing hormone receptor (Homo sapiens), sequence (P34981 whole entry, looked up): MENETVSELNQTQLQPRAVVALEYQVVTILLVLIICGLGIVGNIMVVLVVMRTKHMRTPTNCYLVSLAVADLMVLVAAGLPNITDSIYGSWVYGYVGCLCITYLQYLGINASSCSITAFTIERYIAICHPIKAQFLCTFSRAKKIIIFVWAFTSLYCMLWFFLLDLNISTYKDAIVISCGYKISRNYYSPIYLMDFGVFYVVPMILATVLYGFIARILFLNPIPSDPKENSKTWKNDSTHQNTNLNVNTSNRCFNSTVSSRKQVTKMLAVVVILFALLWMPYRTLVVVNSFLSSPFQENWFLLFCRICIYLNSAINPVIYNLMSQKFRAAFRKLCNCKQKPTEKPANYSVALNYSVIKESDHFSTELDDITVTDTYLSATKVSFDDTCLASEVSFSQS
Method in brief: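 Cells 2000/well, 10% FCS, 18 h 33.5C/5% CO2 → fluo-8 Ca dye, RT 30 min–1.5 h → FDSS baseline 10 × 1 s → compound added → 230 cycles (1 s/cycle) agonist mode. TRH controls.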

[19] = Nrf2 qHTS screen for inhibitors: Validation (AID 493153; active = well fitted inhibition curve with a large enough effect in the main read-out, with a control signal flat, not every such curve was filed as active); settings: viability change: measured here: cytotoxicity max response
Method in brief: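 Luminescence from an ARE-firefly luciferase reporter in A549 cells gives Nrf2 inhibition; an earlier CellTiter-Fluor fluorescent read flags cytotoxicity. Cells in 5% FBS OPTI-MEM received compound dilution series for 18-24 h at 37°C.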

[20] = Quantitative high throughput screen for delayed death inhibitors of the malarial parasite plastid, 96 hour incubation (AID 488745); also: nearly all actives have a fitted effect of over 70% in size; also: potency is read from the fitted curve at half-maximal effect
Method in brief: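 Infected erythrocytes were added to compound in Albumax-supplemented RPMI 1640 at 0.1% parasitemia and 2% hematocrit (final), incubated 96 h at 37 C under 5% CO2, then luciferase reagent was added and luminescence measured.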

Cc1ncc(CSSCc2cnc(C)c(O)c2CO)c(CO)c1O
inactive: outcome [1]

COC(=O)[C@H]1[C@H]2C[C@H]3c4[nH]c5ccccc5c4CCN3C[C@H]2CC[C@@H]1O
inactive: outcome [2] | outcome [3] | Potency [4] | Potency [5] | outcome [6] | outcome [7] | Potency [8] | Potency [9] | outcome [10] | outcome [11] | outcome [12] | Potency [13] | outcome [14] | Potency [15] | outcome [16] | Potency [17] | activation [18] 1.44% | outcome [19]
-3.55%: viability change [19]

CN=C(NC#N)Nc1ccc(C2=NNC(=O)CC2C)cc1 (centres undefined)
inactive: Potency [20] | Potency [5] | Potency [8] | outcome [11] | outcome [12]

CCOc1ccc(Cc2nccc3cc(OCC)c(OCC)cc23)cc1OCC
inactive: outcome [1]

COc1cc(NS(C)(=O)=O)ccc1Nc1c2ccccc2nc2ccccc12
39.8 µM (active) and inactive: Potency [8]
active: Potency [20] 1170 nM | Potency [5] 1850 nM | Potency [9] 79400 nM | Potency [15] 1120 nM | Potency [17] 14600 nM
inactive: outcome [2] | Potency [4] | outcome [6] | outcome [7] | outcome [10] | outcome [11] | outcome [12] | Potency [13] | outcome [14] | outcome [1] | activation [18] -3.12%

CN1C2CCC1CC(OC(=O)c1c[nH]c3ccccc13)C2 (centres undefined)
-7.62%: viability change [19]
inactive: outcome [2] | outcome [3] | outcome [6] | outcome [7] | Potency [8] | Potency [9] | outcome [10] | outcome [11] | outcome [12] | Potency [13] | outcome [14] | Potency [15] | outcome [16] | Potency [17] | activation [18] 0.812% | outcome [19]

CCC(NC(C)C)C(O)c1ccc(O)c(O)c1 (centres undefined)
inactive: outcome [2] | outcome [3] | Potency [4] | Potency [5] | outcome [6] | Potency [8] | Potency [9] | outcome [10] | outcome [11] | outcome [12] | Potency [13] | outcome [14] | Potency [15] | outcome [16] | Potency [17] | activation [18] 0.625% | outcome [19]
-19.1%: viability change [19]

C[C@H]1[C@H](NC(=O)/C(=N/OC(C)(C)C(=O)O)c2csc(N)n2)C(=O)N1S(=O)(=O)O (stereo in doubt)
inactive: outcome [1]

N[C@H](CO)C(=O)O
inactive: outcome [2] | outcome [3] | Potency [4] | Potency [20] | Potency [5] | outcome [6] | outcome [7] | Potency [8] | Potency [9] | outcome [10] | outcome [11] | outcome [12] | Potency [13] | outcome [14] | Potency [15] | outcome [16] | Potency [17] | activation [18] 0.688% | outcome [19]
0.276%: viability change [19]

CNCCC(Oc1ccccc1C)c1ccccc1 (centres undefined)
3.06%: viability change [19]
inactive: outcome [2] | outcome [3] | Potency [20] | Potency [5] | outcome [6] | Potency [8] | outcome [10] | outcome [12] | Potency [13] | outcome [14] | outcome [1] | outcome [16] | Potency [17] | outcome [19]
